# According to PMC5540273 (PLoS ONE, 2017):
# Legend:
# Conditions in all cases: concentration: 1 μM, replicates: in singlicate; n = 1
# [1] = test system: PDPK1
# [2] = test system: PFTAIRE2
# [3] = test system: T1, PFTK1
# T1 construct: gene CDK14
# [4] = test system: PHKG1
# [5] = test system: PHKG2
# [6] = test system: PIK3C2B
# [7] = test system: PIK3C2G
# [8] = test system: PIK3CA
# [9] = test system: PIK3CB
# [10] = test system: PIK3CD
# 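Also: KINOMEscan kinase panel screen.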
SMILES,%Inh [1] [%],%Inh [2] [%],%Inh [3] [%],%Inh [4] [%],%Inh [5] [%],%Inh [6] [%],%Inh [7] [%],%Inh [8] [%],%Inh [9] [%],%Inh [10] [%]
Cl.c1ccc(Cn2cnc3cc(Nc4ncnc5ccccc45)ccc32)cc1 [GW272142],0,16,23,0,1,3,0,1,71,0
CCc1nc(-c2cccc(C)c2)c(-c2ccncc2)s1,1,0,14,0,9,0,3,0,4,0
COc1cc(OC)cc(-c2cc3cnc(N)nc3nc2NC(=O)NC(C)(C)C)c1,0,0,0,13,0,65,74,0,32,0
COc1cc2nccc(Nc3ccc(OCc4ccc(NC(C)=O)cc4)cc3)c2cc1OC.Cl [GW440135],22,77,0,0,5,17,0,7,0,0
Nc1n[nH]c2ncc(-c3ccccc3)cc12 [SB-517081],0,7,10,0,0,3,0,0,0,0
Cc1ccccc1COc1cc(-n2cnc3cc(Cl)ccc32)sc1C(N)=O [GW813349],0,0,0,0,0,24,17,21,0,0
CCS(=O)(=O)c1ccc(OC)c(Nc2ncc(-c3ccc(F)cc3)o2)c1.Cl [GW591947],0,9,1,0,0,0,0,0,0,0
COc1ccc(CNC(=O)NC2CCN(c3ccnc(Nc4ccc(F)cc4)n3)C2)cc1 (stereo not shown) [GSK1379706],0,0,1,7,0,0,0,2,0,8
O=C(NCCNc1ccnc(Nc2ccc(F)cc2)n1)Nc1ccc2c(c1)OCO2 [GSK1379882],0,25,0,8,7,7,0,7,0,0
FC(F)(F)c1ccc(-c2ncn(CCCN3CCOCC3)c2-c2ccncc2)cc1 [SB-217780],0,40,0,1,4,0,0,0,4,0
Nc1ncnc2c1ncn2-c1cccc2ccccc12 [SKF-97184],0,0,1,0,0,7,0,2,0,0
CCc1ccc(-c2ccc3c(c2)-c2nn(C)cc2S(=O)(=O)N3C)cc1,23,0,9,0,0,0,0,0,0,0
Nc1ncnc2c1ncn2-c1cccc(F)c1 [SKF-97560],7,0,20,5,0,0,35,0,0,0
Cc1cccc(-c2nc(Nc3ccc4c(cnn4C)c3)c3ccccc3n2)n1 [GW876731],37,10,22,0,0,0,44,0,3,61
CCC(=O)c1c(-c2ccccc2)c2cc(Cl)ccc2c(=O)n1Cc1cc(S(C)(=O)=O)n(CC(F)F)n1,0,0,0,0,7,0,0,0,16,0
COc1cc2ncn(-c3cc(OCc4ccncc4)c(C(N)=O)s3)c2cc1OC [GSK336313],0,27,16,0,0,0,0,1,0,0
